# Values joined by “and” are separate entries in the source; they are usually repeats but may differ in a detail not shown here. Equal values may be shown once. More than one record can exist for a structure, and the calls need not agree. Active and inactive are the calls of the source. Rule for the calls: active = hit-call score of the fitted dose curve at least 0.9, where 1 is the maximum; inactive = score below 0.9.
# Key:
# [1] = APR_HepG2_NuclearSize_72hr: Apredica 72-hour HepG2 Assay for Nuclear Size (AID 2282925); settings: high-content imaging, actives raise or lower the signal
# Procedure, shortened: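 HepG2 cells dosed 72 h at 0.39–200 uM (10 concentrations, duplicate) in 0.5% v/v DMSO final. Fixed, Hoechst 33342-stained nuclei imaged; nuclear diameter measured by automated image analysis. Bidirectional fit versus DMSO.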
# [2] = ATG_CRE_CIS: Attagene CIS-FACTORIAL HepG2 Assay for human cAMP Responsive Element (CRE) binding protein 3 (AID 2282926); settings: HepG2 CRE cis-reporter, Attagene multiplexed mRNA; actives raise or lower the signal
# Procedure, shortened: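 Endogenous CRE-binding activity in HepG2 is reported through a cis-regulated transfected reporter. Following a day of exposure, mRNA levels are determined by reverse transcription PCR and fluorescent fragment analysis; fits run in both directions versus DMSO.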
# [3] = molecular target: CCAAT/enhancer-binding protein beta (Homo sapiens) (UniProt P17676); test: ATG_C_EBP_CIS: Attagene CIS-FACTORIAL HepG2 Assay for human CCAAT/Enhancer Binding Protein (C/EBP) beta (AID 2282927); settings: HepG2 Attagene cis-factorial transcription factor reporter; actives raise or lower the signal
# Procedure, shortened: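 Transiently transfected HepG2 (MRTU library, endogenous TF-driven promoters); 24 h dosing; total RNA → oligo(dT) RT → PCR → 6-FAM primer extension → HpaI digest → CE; fit bidirectionally vs DMSO.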
# [4] = ATG_CMV_CIS: Attagene CIS-FACTORIAL HepG2 Assay for human CMV (Internal Marker) (AID 2282928); settings: HepG2 CMV promoter reporter, transcription factor profiling; actives raise or lower the signal;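 note: endpoint acts as a background internal control marker rather than a target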
# Procedure, shortened: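 After transient transfection of HepG2 with reporter transcription units driven by cis-regulatory promoters, cells receive test chemical for 24 h. Labeled reporter amplicons, digested with HpaI, are sized and quantified by capillary electrophoresis against DMSO.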
# [5] = ATG_DR4_LXR_CIS: Attagene CIS-FACTORIAL HepG2 Assay for human Liver X Receptor (LXR), DR4 submotif (AID 2282929); settings: HepG2 Attagene DR4 cis-reporter, mRNA transcription; actives raise or lower the signal
# Procedure, shortened: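 Readout: reporter transcript fluorescence after RT-PCR and capillary electrophoresis, fitted bidirectionally against DMSO controls. Human HepG2 liver cells carried transiently transfected multiplexed reporter constructs; endogenous transcription factor activity measured 24 h post-dosing.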
# [6] = molecular target: Aryl hydrocarbon receptor (Homo sapiens) (UniProt P35869); test: ATG_Ahr_CIS: Attagene CIS-FACTORIAL HepG2 Assay for human Aryl Hydrocarbon Receptor (Ahr) (AID 2282930); settings: HepG2 AhR cis-factorial reporter transcription; actives raise or lower the signal
# Procedure, shortened: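 Read-out: reporter mRNA quantified by RT-PCR with fluorescent primer extension and capillary electrophoresis. Human HepG2 liver cells carried transfected cis-promoter reporter units and were exposed to chemical for 24 h; gain or loss fitted relative to DMSO.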
# [7] = ATG_AP_1_CIS: Attagene CIS-FACTORIAL HepG2 Assay for human Activator Protein 1 (AP-1) (AID 2282931); settings: HepG2 Attagene cis-factorial AP-1 reporter mRNA; actives raise or lower the signal
# Procedure, shortened: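 Reporter transcripts were measured 24 h after dosing by RT-PCR and capillary electrophoresis of fluorescent fragments. Cells: HepG2 carrying transfected cis-regulated reporter constructs reading endogenous factor activity. Gain or loss fitted against DMSO.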
# [8] = ATG_AP_2_CIS: Attagene CIS-FACTORIAL HepG2 Assay for human Activator Protein 2 (AP-2) (AID 2282932); settings: HepG2 AP-2 cis-reporter, Attagene transcription factor profiling; actives raise or lower the signal
# Procedure, shortened: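 HepG2 cells transiently transfected with cis-element reporter units and exposed for 24 h. Reporter mRNA measured by RT-PCR, FAM labelling, HpaI digestion and capillary electrophoresis. Changes in either direction fitted relative to DMSO.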
# [9] = ATG_BRE_CIS: Attagene CIS-FACTORIAL HepG2 Assay for human Bone Morphogenetic Protein (BMP) Response Element (BRE) (AID 2282933); settings: HepG2 BMP response element reporter, Attagene transcription factor profiling; actives raise or lower the signal
# Procedure, shortened: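 Fluorescence-labelled reporter cDNA fragments, separated by capillary electrophoresis, gave the signal for this component of a 52-readout multiplex. HepG2 cells were transfected, exposed to chemicals for 24 h, and compared with DMSO using bidirectional fitting.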
# [10] = molecular target: Retinoic acid receptor alpha (Homo sapiens) (UniProt P10276); test: ATG_DR5_RAR_CIS: Attagene CIS-FACTORIAL HepG2 Assay for human Retinoic Acid Receptor Alpha (RARE), DR5 submotif (AID 2282934); settings: HepG2 Attagene cis-factorial RARE DR5 reporter, mRNA; actives raise or lower the signal;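 for AC50: reporter responds to endogenous RAR alpha beta and gamma in HepG2 not RARA alone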
# Procedure, shortened: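 Read-out: DR5-driven reporter transcript measured by RT-PCR, 6-FAM primer extension, HpaI digest and capillary electrophoresis. Human HepG2 liver cells carry transiently transfected cis-element reporter constructs; dosing lasts 24 h. Gain or loss of signal fitted against DMSO baseline.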
# [11] = molecular target: Transcription factor E2F1 (Homo sapiens) (UniProt Q01094); test: ATG_E2F_CIS: Attagene CIS-FACTORIAL HepG2 Assay for human E2F Transcription Factor 1 (AID 2282935); settings: HepG2 Attagene cis-reporter, E2F reporter RNA transcripts; actives raise or lower the signal
# Procedure, shortened: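 Endogenous E2F1 activity read through cis-promoter reporter units transfected into HepG2. After 24 h compound treatment, reporter mRNA measured by RT-PCR, HpaI digestion and capillary electrophoresis. Bidirectional fit versus DMSO.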
# [12] = ATG_E_Box_CIS: Attagene CIS-FACTORIAL HepG2 Assay for human Enhancer Box (E-box) (AID 2282936); settings: HepG2 E-box cis-reporter transcription, actives raise or lower the signal
# Procedure, shortened: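 HepG2 cells transiently transfected with multiplexed cis-element reporter units, dosed 24 h; reporter mRNA quantified by RT-PCR, 6-FAM labelling, HpaI digestion and capillary electrophoresis. E-box (USF1) signal fitted bidirectionally vs DMSO.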
# [13] = ATG_M_61_CIS: Attagene CIS-FACTORIAL HepG2 Assay for M61 Transcription Factor (Internal Marker) (AID 2282937); settings: HepG2 Attagene CIS-FACTORIAL M61 internal marker reporter; actives raise or lower the signal
# Procedure, shortened: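 Readout: fluorescent reporter mRNA fragments resolved by capillary electrophoresis after RT-PCR. Transiently transfected human HepG2 cells carried MRTU constructs reporting endogenous TF activity; 24 h chemical exposure; gain or loss of signal fitted relative to DMSO.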
# [14] = ATG_EGR_CIS: Attagene CIS-FACTORIAL HepG2 Assay for human Early Growth Response 1 (EGR1) (AID 2282938); settings: HepG2 Attagene CIS-FACTORIAL EGR reporter mRNA; actives raise or lower the signal
# Procedure, shortened: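 Read-out: fluorescent reporter-mRNA fragments resolved by capillary electrophoresis after RT-PCR, 24 h post-dose in transiently transfected HepG2. Endogenous transcription-factor activity reported via cis-element-regulated reporter units; gain or loss fitted relative to DMSO.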
# [15] = ATG_M_19_CIS: Attagene CIS-FACTORIAL HepG2 Assay for M19 Transcription Factor (Internal Marker) (AID 2282939); settings: HepG2 Attagene CIS-FACTORIAL M19 internal marker reporter; actives raise or lower the signal
# Procedure, shortened: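 HepG2, MRTU transient transfection, 24 h dosing. Total RNA → RT-PCR → 6-FAM primer extension → HpaI digest → CE fluorescence. Bidirectional curve fit, DMSO negative control.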
# [16] = ATG_ERE_CIS: Attagene CIS-FACTORIAL HepG2 Assay for Estrogen Response Element (ERE) (AID 2282940); settings: HepG2 ERE cis-reporter, Attagene RNA transcript; actives raise or lower the signal
# Procedure, shortened: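 After a 24 h chemical treatment, RNA from reporter-transfected HepG2 cells is reverse-transcribed, PCR-amplified and fluorescently labelled. Fragments separated by capillary electrophoresis give reporter signal; DMSO serves as negative control.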
# [17] = ATG_Ets_CIS: Attagene CIS-FACTORIAL HepG2 Assay for human Erythroblast Transformation Specific (ETS) (AID 2282941); settings: HepG2 ETS cis-reporter transcription, actives raise or lower the signal
# Procedure, shortened: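 Human HepG2 hepatoma cells were transiently transfected with promoter-driven reporter constructs and treated for 24 hours. Reporter transcripts were quantified by RT-PCR with fluorescent primer extension; bidirectional curve fitting used DMSO as reference.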
# [18] = molecular target: Hepatocyte nuclear factor 3-beta (Homo sapiens) (UniProt Q9Y261); test: ATG_FoxA2_CIS: Attagene CIS-FACTORIAL HepG2 Assay for human Forkhead box A2 (FOXA2) (AID 2282942); settings: HepG2 cis-reporter transcription factor activity, 24 h; actives raise or lower the signal
# Procedure, shortened: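 Readout: fluorescent reporter transcripts resolved by capillary electrophoresis after RT-PCR. Transiently transfected HepG2, 24 h compound exposure, endogenous TF activity at cis promoter elements. Gain or loss of signal fitted relative to DMSO.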
# [19] = ATG_FoxO_CIS: Attagene CIS-FACTORIAL HepG2 Assay for human Forkhead box O (FoxO) (AID 2282943); settings: HepG2 Attagene cis-reporter, FoxO element, mRNA; actives raise or lower the signal
# Procedure, shortened: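 Read-out: fluorescence of 6-FAM-labelled reporter cDNA fragments resolved by capillary electrophoresis. Transiently transfected HepG2 cells were dosed for 24 h; activity fitted in both directions relative to DMSO controls.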
# [20] = ATG_GATA_CIS: Attagene CIS-FACTORIAL HepG2 Assay for human GATA Binding Protein (AID 2282944); settings: HepG2 GATA cis-element reporter, Attagene multiplex mRNA; actives raise or lower the signal
# Procedure, shortened: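 Cells: HepG2, transiently transfected with cis-regulated reporter transcription units. Exposure: 24 h. Detection: RT-PCR plus capillary electrophoresis of FAM-labeled fragments. Analysis: bidirectional, DMSO as baseline.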
# Chain of Transcription factor E2F1 (Homo sapiens) (Q01094 whole entry, looked up): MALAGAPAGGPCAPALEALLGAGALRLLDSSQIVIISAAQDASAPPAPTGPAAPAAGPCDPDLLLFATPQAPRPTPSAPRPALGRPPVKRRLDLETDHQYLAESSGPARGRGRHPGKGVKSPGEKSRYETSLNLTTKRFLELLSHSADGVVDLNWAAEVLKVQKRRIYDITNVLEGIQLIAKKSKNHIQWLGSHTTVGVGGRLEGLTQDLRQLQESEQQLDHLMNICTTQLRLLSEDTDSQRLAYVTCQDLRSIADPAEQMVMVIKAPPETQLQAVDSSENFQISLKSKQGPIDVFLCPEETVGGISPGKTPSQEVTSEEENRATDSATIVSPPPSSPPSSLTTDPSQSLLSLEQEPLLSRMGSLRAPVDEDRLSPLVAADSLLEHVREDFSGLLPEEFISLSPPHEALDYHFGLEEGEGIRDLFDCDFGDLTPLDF
# Chain of Hepatocyte nuclear factor 3-beta (Homo sapiens) (Q9Y261 whole entry, looked up): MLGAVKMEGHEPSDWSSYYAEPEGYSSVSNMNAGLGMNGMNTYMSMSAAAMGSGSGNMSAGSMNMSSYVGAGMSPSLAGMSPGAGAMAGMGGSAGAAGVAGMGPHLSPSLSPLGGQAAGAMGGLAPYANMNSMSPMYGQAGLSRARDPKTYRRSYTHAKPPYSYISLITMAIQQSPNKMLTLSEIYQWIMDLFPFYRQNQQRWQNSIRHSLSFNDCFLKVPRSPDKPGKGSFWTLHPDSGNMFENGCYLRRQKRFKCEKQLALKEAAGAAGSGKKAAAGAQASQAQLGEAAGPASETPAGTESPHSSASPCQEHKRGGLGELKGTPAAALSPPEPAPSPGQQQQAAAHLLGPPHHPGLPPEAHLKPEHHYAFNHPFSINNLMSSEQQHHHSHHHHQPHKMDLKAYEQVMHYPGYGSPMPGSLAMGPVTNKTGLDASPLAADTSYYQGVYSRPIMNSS
# Chain of Aryl hydrocarbon receptor (Homo sapiens) (P35869 whole entry, looked up): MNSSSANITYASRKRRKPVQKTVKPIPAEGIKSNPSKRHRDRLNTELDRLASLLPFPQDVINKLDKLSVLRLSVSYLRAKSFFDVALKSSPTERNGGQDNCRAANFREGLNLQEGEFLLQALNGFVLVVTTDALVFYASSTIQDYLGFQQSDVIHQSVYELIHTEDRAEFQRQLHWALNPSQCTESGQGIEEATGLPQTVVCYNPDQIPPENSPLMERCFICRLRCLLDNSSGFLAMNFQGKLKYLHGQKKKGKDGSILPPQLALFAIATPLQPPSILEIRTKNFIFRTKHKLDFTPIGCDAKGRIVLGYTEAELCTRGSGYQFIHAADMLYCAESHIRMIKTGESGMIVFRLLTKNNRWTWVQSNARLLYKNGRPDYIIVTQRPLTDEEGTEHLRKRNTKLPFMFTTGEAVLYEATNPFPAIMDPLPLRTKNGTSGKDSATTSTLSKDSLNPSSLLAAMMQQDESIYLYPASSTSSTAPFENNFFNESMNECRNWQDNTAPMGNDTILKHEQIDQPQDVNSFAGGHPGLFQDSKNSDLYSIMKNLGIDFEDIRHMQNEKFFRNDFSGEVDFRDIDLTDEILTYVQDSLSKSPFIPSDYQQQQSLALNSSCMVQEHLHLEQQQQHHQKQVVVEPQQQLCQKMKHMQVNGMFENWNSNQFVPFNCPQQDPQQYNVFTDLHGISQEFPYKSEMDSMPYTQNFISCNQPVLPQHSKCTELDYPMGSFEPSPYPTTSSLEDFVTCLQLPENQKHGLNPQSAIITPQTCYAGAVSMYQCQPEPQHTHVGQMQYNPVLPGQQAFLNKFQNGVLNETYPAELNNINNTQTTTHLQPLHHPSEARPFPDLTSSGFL
# Chain of Retinoic acid receptor alpha (Homo sapiens) (P10276 whole entry, looked up): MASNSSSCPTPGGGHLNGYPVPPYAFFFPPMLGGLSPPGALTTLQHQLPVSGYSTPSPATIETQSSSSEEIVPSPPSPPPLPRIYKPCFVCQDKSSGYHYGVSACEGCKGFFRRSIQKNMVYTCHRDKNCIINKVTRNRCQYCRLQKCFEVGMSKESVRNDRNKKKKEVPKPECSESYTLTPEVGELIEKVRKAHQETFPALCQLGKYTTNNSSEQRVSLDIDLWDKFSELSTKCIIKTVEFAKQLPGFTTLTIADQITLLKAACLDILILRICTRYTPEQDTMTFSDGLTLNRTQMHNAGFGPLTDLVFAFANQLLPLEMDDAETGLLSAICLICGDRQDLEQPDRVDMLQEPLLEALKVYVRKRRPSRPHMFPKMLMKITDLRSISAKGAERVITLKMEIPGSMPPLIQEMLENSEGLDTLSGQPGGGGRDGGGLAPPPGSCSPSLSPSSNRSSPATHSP
# Chain of CCAAT/enhancer-binding protein beta (Homo sapiens) (P17676 whole entry, looked up): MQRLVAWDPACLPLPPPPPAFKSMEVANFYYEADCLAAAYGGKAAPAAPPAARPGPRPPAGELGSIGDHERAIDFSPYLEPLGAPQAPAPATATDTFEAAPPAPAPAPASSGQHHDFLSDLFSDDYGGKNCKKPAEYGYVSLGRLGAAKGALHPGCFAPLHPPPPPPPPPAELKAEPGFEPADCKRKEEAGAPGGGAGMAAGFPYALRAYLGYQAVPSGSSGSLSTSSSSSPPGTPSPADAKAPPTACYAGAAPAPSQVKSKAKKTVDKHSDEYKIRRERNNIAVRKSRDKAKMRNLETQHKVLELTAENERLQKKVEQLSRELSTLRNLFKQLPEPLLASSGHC
smiles,measurement,setting,value
CCOc1cc(Oc2ccc(C(F)(F)F)cc2Cl)ccc1[N+](=O)[O-],outcome,[1],inactive
same,outcome,[2],inactive
same,AC50,[3],23.6 µM (active)
same,AC50,[4],13.6 µM (active)
same,AC50,[5],33.1 µM (active)
same,outcome,[6],inactive
same,AC50,[7],22 µM (active)
same,outcome,[8],inactive
same,AC50,[9],16.6 µM (active)
same,outcome,[10],inactive
same,outcome,[11],inactive
same,outcome,[12],inactive
same,outcome,[13],inactive
same,outcome,[14],inactive
same,outcome,[15],inactive
same,AC50,[16],13.1 µM (active)
same,outcome,[17],inactive
same,outcome,[18],inactive
same,outcome,[19],inactive
same,outcome,[20],inactive
COC(=O)N(OC)c1ccccc1COc1ccn(-c2ccc(Cl)cc2)n1,outcome,[1],inactive
same,AC50,[2],0.532 µM (active)
same,AC50,[3],0.401 µM (active)
same,AC50,[4],0.457 µM (active)
same,AC50,[5],2.77 µM (active)
same,outcome,[6],inactive
same,outcome,[7],inactive
same,outcome,[8],inactive
same,AC50,[9],0.743 µM (active)
same,AC50,[10],640 nM (active)
same,outcome,[11],inactive
same,outcome,[12],inactive
same,outcome,[13],inactive
same,outcome,[14],inactive
same,outcome,[15],inactive
same,outcome,[16],inactive
same,AC50,[17],1.47 µM (active)
same,outcome,[18],inactive
same,outcome,[19],inactive
same,outcome,[20],inactive
CCOC(=O)CC(SP(=S)(OC)OC)C(=O)OCC (centres undefined),AC50,[2],26.6 µM (active)
same,outcome,[2],inactive
same,outcome,[3],inactive
same,outcome,[4],inactive
same,outcome,[5],inactive
same,outcome,[6],inactive
same,AC50,[7],41.2 µM (active)
same,outcome,[7],inactive
same,outcome,[8],inactive
same,AC50,[9],69.2 µM (active) and 28.1 µM (active)
same,outcome,[11],inactive
same,outcome,[12],inactive
same,outcome,[13],inactive
same,AC50,[14],100 µM (active)
same,outcome,[14],inactive
same,outcome,[15],inactive
same,AC50,[16],100 µM (active) and 27 µM (active)
same,outcome,[17],inactive
same,outcome,[18],inactive
same,outcome,[19],inactive
same,outcome,[20],inactive
CNC(=S)S,outcome,[2],inactive
same,outcome,[3],inactive
same,AC50,[4],50 µM (active)
same,outcome,[4],inactive
same,outcome,[5],inactive
same,AC50,[6],33.2 µM (active)
same,outcome,[6],inactive
same,AC50,[7],50 µM (active)
same,outcome,[7],inactive
same,outcome,[8],inactive
same,AC50,[9],65.9 µM (active)
same,outcome,[9],inactive
same,outcome,[11],inactive
same,outcome,[12],inactive
same,outcome,[13],inactive
same,AC50,[14],50 µM (active)
same,outcome,[14],inactive
same,outcome,[15],inactive
same,outcome,[16],inactive
same,outcome,[17],inactive
same,outcome,[18],inactive
same,outcome,[19],inactive
same,outcome,[20],inactive
CCNc1nc(Cl)nc(NCC)n1,outcome,[1],inactive
same,outcome,[2],inactive
same,outcome,[3],inactive
same,outcome,[4],inactive
same,outcome,[5],inactive
same,outcome,[6],inactive
same,outcome,[7],inactive
same,outcome,[8],inactive
same,outcome,[9],inactive
same,outcome,[10],inactive
same,outcome,[11],inactive
same,outcome,[12],inactive
same,outcome,[13],inactive
same,outcome,[14],inactive
same,outcome,[15],inactive
same,outcome,[16],inactive
same,outcome,[17],inactive
same,outcome,[18],inactive
same,outcome,[19],inactive
same,outcome,[20],inactive
COc1nc(C)nc(NC(=O)NS(=O)(=O)c2ccccc2Cl)n1,outcome,[1],inactive
same,outcome,[2],inactive
same,outcome,[3],inactive
same,outcome,[4],inactive
same,outcome,[5],inactive
same,outcome,[6],inactive
same,outcome,[7],inactive
same,outcome,[8],inactive
same,outcome,[9],inactive
same,outcome,[10],inactive
same,outcome,[11],inactive
same,outcome,[12],inactive
same,outcome,[13],inactive
same,outcome,[14],inactive
same,outcome,[15],inactive
same,outcome,[16],inactive
same,outcome,[17],inactive
same,outcome,[18],inactive
same,outcome,[19],inactive
same,outcome,[20],inactive
